According to the supplement of paper PMC7393113:
Structures can show the parent of a compound that is named as a salt. ± gives the standard deviation of the averaged measurements.

Tested on: iBMDM (immortalised mouse bone-marrow-derived macrophages), LPS-stimulated
Assay: mitochondrial superoxide (MitoSOX fluorescence) fold increase over unstimulated control; higher = more LPS-induced mitochondrial ROS (less inhibition)
Details: inhibitor concentration: 500 nM; LPS: 100 ng/ml; time after LPS: 1 h
Method in brief: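 Immortalised mouse bone-marrow-derived macrophages in black 96-well plates were kept in phenol-red-free 1% FCS/DMEM for 20 h, pretreated 30 min with kinase inhibitors (500 nM), loaded with 1 μM MitoSox for 10 min and then given LPS (100 ng/ml). Fluorescence at excitation/emission 510/580 nm was read on a ClarioStar plate reader every 60 min for 4 h, with wells in triplicate. Mitochondrial superoxide is given as fold induction over untreated macrophages, averaged across replicates.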

**Q.** Which mitochondrial superoxide does the source give for `CCNC(=O)Nc1ccc(-c2nc3c(c(N4CCOC[C@@H]4C)n2)CCN(C2COC2)C3)cc1` here?
**A.** 1.42 ± 0.045

**Q.** With `Cc1ccc(NC(=O)c2ccc(CN3CCN(C)CC3)cc2)cc1Nc1nc(-c2cccnc2)cs1` [Masitinib (AB1010)] as the compound, how does the mitochondrial superoxide read?
**A.** 1.44 ± 0.013

**Q.** For `Cn1cc(-c2ccc3nnc(Sc4ccc5ncccc5c4)n3n2)cn1`, which mitochondrial superoxide is on record?
**A.** 1.33 ± 0.036

**Q.** `CCCS(=O)(=O)Nc1ccc(F)c(C(=O)c2c[nH]c3ncc(-c4ccc(Cl)cc4)cc23)c1F` [Vemurafenib (PLX4032, RG7204)] was tested. Which mitochondrial superoxide did it give?
**A.** 1.159 ± 0.0019

**Q.** How did the mitochondrial superoxide turn out when `CN1CCN(c2ccc3nc(-c4c(N)c5c(F)cccc5[nH]c4=O)[nH]c3c2)CC1` [Dovitinib (TKI-258) Dilactic Acid] was run?
**A.** 1.28 ± 0.073

**Q.** `CCCCCCCCCCCCc1ccc(S(=O)(=O)Nc2nncs2)cc1` was tested. Which mitochondrial superoxide did it give?
**A.** 1.21 ± 0.041

**Q.** For `C[C@@H]1COCCN1c1cc(C2(S(C)(=O)=O)CC2)nc(-c2cccc3[nH]ccc23)n1`, which mitochondrial superoxide is on record?
**A.** 1.19 ± 0.055

**Q.** With `O=C(Nc1cccc(Nc2ncc(Br)c(NCCc3cnc[nH]3)n2)c1)N1CCCC1` as the compound, how does the mitochondrial superoxide read?
**A.** 1.13 ± 0.088

**Q.** Which mitochondrial superoxide does the source give for `O=C(NOCC(O)CO)c1cc(Br)c(F)c(F)c1Nc1ccc(I)cc1F` (stereo not drawn) here?
**A.** 1.31 ± 0.033

**Q.** Which mitochondrial superoxide does the source give for `O=C(Nc1c[nH]nc1-c1nc2ccc(CN3CCOCC3)cc2[nH]1)NC1CC1` here?
**A.** 1.34 ± 0.02

**Q.** Which mitochondrial superoxide does the source give for `CNC(=O)c1ccc(-c2cnc3ncc(Cc4ccc5ncccc5c4)n3n2)cc1F` here?
**A.** 1.12 ± 0.033

**Q.** Which mitochondrial superoxide does the source give for `COc1cc2nccc(Oc3ccc(NC(=O)Nc4ccc(F)cc4F)c(F)c3)c2cc1OC` here?
**A.** 1.13 ± 0.036

**Q.** `COc1cc(Nc2ncc(F)c(Nc3ccc4c(n3)NC(=O)C(C)(C)O4)n2)cc(OC)c1OC` was tested. Which mitochondrial superoxide did it give?
**A.** 1.1 ± 0.027

**Q.** How did the mitochondrial superoxide turn out when `CCc1cncnc1N1CCN(Cc2nc3ccc(C(F)(F)F)cc3[nH]2)CC1` was run?
**A.** 1.12 ± 0.073

**Q.** `Cc1nc(NC(=O)N2CCC[C@H]2C(N)=O)sc1-c1csc(C(C)(C)C)n1` was tested. Which mitochondrial superoxide did it give?
**A.** 1.31 ± 0.053

**Q.** How did the mitochondrial superoxide turn out when `CCN1CCN(Cc2ccc(Nc3ncc(F)c(-c4cc(F)c5nc(C)n(C(C)C)c5c4)n3)nc2)CC1` was run?
**A.** 1.13 ± 0.056

**Q.** How did the mitochondrial superoxide turn out when `N#C/C(=C(/N)Sc1ccc(N)cc1)c1ccccc1C(F)(F)F` was run?
**A.** 1.35 ± 0.024

**Q.** For `CS(=O)(=O)c1ccc(-c2cnc(N)c(C(=O)Nc3ccccc3)n2)cc1`, which mitochondrial superoxide is on record?
**A.** 1.23 ± 0.053

**Q.** How did the mitochondrial superoxide turn out when `CNC(=O)c1cc(Oc2ccc(NC(=O)Nc3ccc(Cl)c(C(F)(F)F)c3)c(F)c2)ccn1` [Regorafenib (BAY 73-4506)] was run?
**A.** 1.5 ± 0.04

**Q.** `O=C1c2ccccc2-c2n[nH]c3cccc1c23` was tested. Which mitochondrial superoxide did it give?
**A.** 1.12 ± 0.027

**Q.** Which mitochondrial superoxide does the source give for `Cc1ccc(-n2nc(C(C)(C)C)cc2NC(=O)Nc2ccc(OCCN3CCOCC3)c3ccccc23)cc1` [BIRB 796 (Doramapimod)] here?
**A.** 0.987 ± 0.051

**Q.** For `Cc1ccc(NC(=O)c2ccc(CN3CCN(C)CC3)cc2)cc1Nc1nccc(-c2cccnc2)n1` [Imatinib Mesylate (STI571)], which mitochondrial superoxide is on record?
**A.** 1.626 ± 0.013

**Q.** How did the mitochondrial superoxide turn out when `Cc1ccc(C(=O)Nc2cccc(C(F)(F)F)c2)cc1Nc1nc(-c2cccnc2)nc2c1cnn2C` was run?
**A.** 1.23 ± 0.037
